Reference: PubChem BioAssay (NCI)
This is part of a sample that, as a whole, favours compounds with a hit. Of some 83,000 tested, about 20% had one in any assay.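 96-well plates, one dose, 48 hours. Percent growth reported; active if below 10.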 Activity calls are given as the source filed them.

Legend:
Assay in all cases: NCI-60 one-dose screen, 48 h (100 = growth as untreated, 0 = no growth, -100 = all killed)
Conditions in all cases: 10 µM unless noted
NCI-H23 lung = tested on: NCI-H23 lung
NCI-H226 lung = tested on: NCI-H226 lung
NCI-H322M lung = tested on: NCI-H322M lung
HOP-62 NSCLC = tested on: HOP-62 NSCLC
NCI-H460 lung = tested on: NCI-H460 lung
NCI-H522 lung = tested on: NCI-H522 lung
A549/ATCC NSCLC = tested on: A549/ATCC NSCLC
786-0 renal = tested on: 786-0 renal
DU-145 prostate = tested on: DU-145 prostate
MALME-3M melanoma = tested on: MALME-3M melanoma
MDA-MB-231 breast = tested on: MDA-MB-231 breast
RXF 393 renal = tested on: RXF 393 renal
SF-268 CNS = tested on: SF-268 CNS
SF-295 CNS = tested on: SF-295 CNS
SF-539 CNS = tested on: SF-539 CNS
UACC-257 melanoma = tested on: UACC-257 melanoma
M14 melanoma = tested on: M14 melanoma
HCT-15 colon = tested on: HCT-15 colon
K-562 leukemia = tested on: K-562 leukemia

Measured: growth

COc1cc2c(cc1OC)C1CCN3C(=O)CCC3N1CC2 (stereo not given)
inactive: NCI-H23 lung 99.3% | NCI-H226 lung 113% | NCI-H322M lung 124% | HOP-62 NSCLC 121% | NCI-H460 lung 107% | NCI-H522 lung 107% | A549/ATCC NSCLC 113% | 786-0 renal 103% | DU-145 prostate 111% | MALME-3M melanoma 117% | MDA-MB-231 breast 116% | RXF 393 renal 106% | SF-268 CNS 103% | SF-295 CNS 113% | SF-539 CNS 118% | UACC-257 melanoma 108% | M14 melanoma 116% | HCT-15 colon 110%

COc1ccc(C2=NNC(c3cc(Cc4ccc(O)c(C5CC(c6ccc(OC)cc6)=NN5)c4)ccc3O)C2)cc1 (stereo not given)
inactive: NCI-H23 lung 35.9% | NCI-H226 lung 82.6% | NCI-H322M lung 32.1% | HOP-62 NSCLC 60% | NCI-H460 lung 27.5% | A549/ATCC NSCLC 35.2% | 786-0 renal 56.1% | DU-145 prostate 69.3% | MALME-3M melanoma 78.9% | MDA-MB-231 breast 58.3% | RXF 393 renal 72.6% | SF-268 CNS 44% | SF-539 CNS 57.2% | UACC-257 melanoma 70.6% | M14 melanoma 59.3% | HCT-15 colon 43.3%
active: NCI-H522 lung -7.59% | SF-295 CNS 6.47%

ClC1C2CC(c3ccccc32)C1Cl (stereo not given)
inactive: NCI-H23 lung 106% | NCI-H226 lung 109% | NCI-H322M lung 123% | HOP-62 NSCLC 129% | NCI-H460 lung 110% | NCI-H522 lung 100% | A549/ATCC NSCLC 110% | 786-0 renal 103% | DU-145 prostate 118% | MALME-3M melanoma 126% | MDA-MB-231 breast 107% | RXF 393 renal 110% | SF-268 CNS 110% | SF-295 CNS 123% | SF-539 CNS 95.8% | UACC-257 melanoma 112% | M14 melanoma 103% | HCT-15 colon 109%

O=C1Cc2cc(CCn3cncn3)c(Cl)cc2N1
inactive: NCI-H23 lung 24.1% | NCI-H226 lung 74.8% | NCI-H322M lung 92.7% | HOP-62 NSCLC 69.6% | NCI-H460 lung 83.9% | NCI-H522 lung 32.8% | A549/ATCC NSCLC 59.8% | 786-0 renal 94.7% | DU-145 prostate 96.5% | MALME-3M melanoma 93.8% | MDA-MB-231 breast 56% | RXF 393 renal 62% | SF-268 CNS 110% | SF-295 CNS 69.3% | UACC-257 melanoma 51.7% | M14 melanoma 24%

Cn1cc(-c2csc(-c3cn(C)c4ncccc34)n2)c2cccnc21
inactive: NCI-H23 lung 92.1% | NCI-H226 lung 107% | NCI-H322M lung 106% | HOP-62 NSCLC 123% | NCI-H460 lung 98.4% | NCI-H522 lung 87.1% | A549/ATCC NSCLC 89.7% | 786-0 renal 83.1% | MALME-3M melanoma 106% | MDA-MB-231 breast 93.7% | RXF 393 renal 98.4% | SF-268 CNS 106% | SF-295 CNS 98.3% | SF-539 CNS 99% | UACC-257 melanoma 99.8% | M14 melanoma 96%

CC(C)[C@]12O[C@H]1[C@@H]1O[C@]13[C@]1(O[C@H]1C[C@H]1C4=C(CC[C@@]13C)C(=O)OC4)[C@@H]2OC(=O)CN(C)C
inactive: NCI-H226 lung 10.6% | HOP-62 NSCLC 19.2% | A549/ATCC NSCLC 18.4% | 786-0 renal 12.9% | MDA-MB-231 breast 27.8%
active: NCI-H23 lung -19.4% | NCI-H322M lung -7.07% | NCI-H460 lung 0.675% | NCI-H522 lung -41.8% | DU-145 prostate 3.28% | MALME-3M melanoma -45.2% | RXF 393 renal -61.9% | SF-268 CNS -10.2% | SF-295 CNS -27.6% | SF-539 CNS -23% | UACC-257 melanoma -2.52% | M14 melanoma -74.2% | HCT-15 colon 9.18%

NC(N)=NN=c1c(=O)c2ccccc2c1=O
active: NCI-H460 lung 0.312% | DU-145 prostate -97.4% | MALME-3M melanoma -96.4% | M14 melanoma -90.8%
inactive: NCI-H23 lung 58% | NCI-H226 lung 94.6% | NCI-H322M lung 102% | HOP-62 NSCLC 32.3% | NCI-H522 lung 80.8% | A549/ATCC NSCLC 95.1% | 786-0 renal 108% | MDA-MB-231 breast 90.8% | SF-268 CNS 50.6% | SF-295 CNS 66% | SF-539 CNS 112% | UACC-257 melanoma 106% | HCT-15 colon 43.4%

Cc1c(C(N)=O)sc2ncn(CC(=O)Nc3ccc(Cl)cc3)c(=O)c12
inactive: NCI-H23 lung 110% | NCI-H226 lung 105% | NCI-H322M lung 114% | HOP-62 NSCLC 97% | NCI-H460 lung 110% | NCI-H522 lung 141% | A549/ATCC NSCLC 106% | 786-0 renal 104% | DU-145 prostate 126% | K-562 leukemia 96.8% | MDA-MB-231 breast 108% | RXF 393 renal 105% | SF-268 CNS 119% | SF-539 CNS 108% | UACC-257 melanoma 148% | M14 melanoma 103% | HCT-15 colon 117%

COc1cc2c(c(OC)c1OC)-c1ccc(NN(C(=O)c3ccccc3)C(=O)c3ccccc3)c(=O)cc1[C@@H](NC(C)=O)CC2 (tested in a mixture with another compound)
active: NCI-H522 lung -8.35% | DU-145 prostate 3.42% | SF-295 CNS -30.7% | M14 melanoma 4.01%
inactive: NCI-H23 lung 26.9% | NCI-H226 lung 73.3% | NCI-H322M lung 17.8% | HOP-62 NSCLC 46% | NCI-H460 lung 17.9% | A549/ATCC NSCLC 56.6% | 786-0 renal 31.4% | MALME-3M melanoma 39.4% | MDA-MB-231 breast 51.2% | RXF 393 renal 38.5% | SF-268 CNS 48.9% | SF-539 CNS 15.4% | UACC-257 melanoma 58.4% | HCT-15 colon 48.8%

Oc1[nH]c2ccc(Cl)cc2c1/C=c1/ccc2c(c1)N=C(c1ccc(C(F)(F)F)cc1)N=2
inactive: NCI-H23 lung 67.2% | NCI-H226 lung 88.7% | NCI-H322M lung 84.3% | HOP-62 NSCLC 71.5% | NCI-H460 lung 39.2% | NCI-H522 lung 45.7% | A549/ATCC NSCLC 70.5% | 786-0 renal 16.7% | DU-145 prostate 70% | K-562 leukemia 26.9% | MALME-3M melanoma 69.2% | MDA-MB-231 breast 83.4% | SF-295 CNS 40.9% | SF-539 CNS 80.1% | UACC-257 melanoma 66% | M14 melanoma 54.4% | HCT-15 colon 54.1%
active: RXF 393 renal 5.23%

NNC(=O)C1CC2c3ccccc3C1c1ccccc12 (stereo not given)
inactive: NCI-H23 lung 101% | NCI-H226 lung 101% | NCI-H322M lung 116% | HOP-62 NSCLC 112% | NCI-H460 lung 115% | NCI-H522 lung 87% | A549/ATCC NSCLC 113% | 786-0 renal 105% | DU-145 prostate 115% | MALME-3M melanoma 123% | MDA-MB-231 breast 102% | RXF 393 renal 116% | SF-268 CNS 98.7% | SF-295 CNS 105% | SF-539 CNS 99% | UACC-257 melanoma 118% | M14 melanoma 111%

COc1cc(-c2cc(C(=O)Nc3nc4ccccc4s3)nc3cc(-c4ccccc4)nn23)cc(OC)c1OC
active: SF-539 CNS 4.14%
inactive: NCI-H23 lung 49.1% | NCI-H226 lung 70.2% | NCI-H322M lung 90.9% | HOP-62 NSCLC 46.6% | NCI-H460 lung 79.3% | NCI-H522 lung 18.8% | A549/ATCC NSCLC 77.5% | 786-0 renal 81.6% | DU-145 prostate 51.5% | K-562 leukemia 53.2% | MALME-3M melanoma 28.5% | MDA-MB-231 breast 66.1% | RXF 393 renal 66.7% | SF-295 CNS 53% | UACC-257 melanoma 59.1% | M14 melanoma 26.3%

COc1ccc(-c2cc(C(=O)Nc3nc4cc(C)c(C)cc4s3)nc3cc(-c4ccccc4)nn23)cc1OC
inactive: NCI-H23 lung 96% | NCI-H226 lung 113% | NCI-H322M lung 119% | HOP-62 NSCLC 100% | NCI-H460 lung 112% | NCI-H522 lung 89% | A549/ATCC NSCLC 94.5% | 786-0 renal 112% | DU-145 prostate 121% | K-562 leukemia 110% | MALME-3M melanoma 101% | MDA-MB-231 breast 107% | RXF 393 renal 112% | SF-295 CNS 112% | SF-539 CNS 98.7% | UACC-257 melanoma 93% | M14 melanoma 103% | HCT-15 colon 111%

O=C(C(=O)N1CCOCC1)c1ccc(OC2OC(CO)C(O)C(O)C2O)cc1 (stereo not given)
inactive: NCI-H23 lung 106% | NCI-H226 lung 107% | NCI-H322M lung 115% | HOP-62 NSCLC 107% | NCI-H460 lung 110% | NCI-H522 lung 79.9% | A549/ATCC NSCLC 107% | 786-0 renal 103% | DU-145 prostate 125% | MALME-3M melanoma 129% | MDA-MB-231 breast 107% | RXF 393 renal 112% | SF-268 CNS 115% | SF-295 CNS 115% | SF-539 CNS 96.3% | UACC-257 melanoma 96.5% | M14 melanoma 102% | HCT-15 colon 104%

O=Cc1c[nH]c2ccc(NC(=O)OCc3ccccc3)cc12
inactive: NCI-H23 lung 95.4% | NCI-H226 lung 89.7% | NCI-H322M lung 88.6% | HOP-62 NSCLC 105% | NCI-H460 lung 68.4% | NCI-H522 lung 94.1% | A549/ATCC NSCLC 106% | 786-0 renal 95.8% | DU-145 prostate 113% | K-562 leukemia 72.2% | MALME-3M melanoma 186% | MDA-MB-231 breast 88.4% | RXF 393 renal 96.6% | SF-268 CNS 102% | SF-539 CNS 110% | UACC-257 melanoma 85.6% | M14 melanoma 105% | HCT-15 colon 67.1%

Oc1ccc(Cc2ccc(O)c(C3CC(c4ccc(Cl)cc4)=NN3)c2)cc1C1CC(c2ccc(Cl)cc2)=NN1 (stereo not given)
inactive: NCI-H23 lung 17.4% | NCI-H226 lung 53.6% | HOP-62 NSCLC 31.6% | A549/ATCC NSCLC 14.7% | 786-0 renal 18.2% | DU-145 prostate 32.6% | MALME-3M melanoma 29.7% | MDA-MB-231 breast 12.7% | RXF 393 renal 66.5% | SF-268 CNS 29.8% | SF-539 CNS 40.7% | UACC-257 melanoma 23.7% | M14 melanoma 24.5% | HCT-15 colon 17.2%
active: NCI-H322M lung 7.95% | NCI-H460 lung 4.56% | NCI-H522 lung -6.56% | SF-295 CNS -26.9%
